# PGC1a acetyl inh: modulators of PGC1a acetylation; U2OS PGC1a acetylation, AlphaScreen anti-acetyl-lysine; with virally co-expressed GCN5 acetyltransferase; inhibition, % at 15.6 µM; 350,000 compounds, 0.17% hits;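 active = every replicate shows inhibition of at least 40%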;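 note: 0% = neutral control wells and 100% = positive control wells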
# C2C12 statin: protects C2C12 myotubes from simvastatin toxicity. ATP luminescence, 48 h; scaled: DMSO 0, geranylgeraniol control 100. rescue of ATP level, % at 7.49 µM. 330,000 compounds, 0.78% hits. AID 602340;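 active = mean ATP rescue above about 67%, or every replicate alone reaching that limit, limit read from the data, passing the limit was not always enough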;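 note: myotubes were challenged with 10 µM simvastatin during compound exposure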
# Rce1 inhib: yeast Ras-converting enzyme inhibition; Q03530; calls only; 290,000 compounds, 0.27% hits; AID 2563; yeast membranes, quenched prenylated peptide cleavage fluorescence;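 active = fall in fluorescence gain of 50% or more versus controls, with final raw signal at or below 3038400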;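 note: plate controls were neutral control wells for no effect and wells lacking membranes for full effect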
# Target sequence (Q03530 whole entry, looked up): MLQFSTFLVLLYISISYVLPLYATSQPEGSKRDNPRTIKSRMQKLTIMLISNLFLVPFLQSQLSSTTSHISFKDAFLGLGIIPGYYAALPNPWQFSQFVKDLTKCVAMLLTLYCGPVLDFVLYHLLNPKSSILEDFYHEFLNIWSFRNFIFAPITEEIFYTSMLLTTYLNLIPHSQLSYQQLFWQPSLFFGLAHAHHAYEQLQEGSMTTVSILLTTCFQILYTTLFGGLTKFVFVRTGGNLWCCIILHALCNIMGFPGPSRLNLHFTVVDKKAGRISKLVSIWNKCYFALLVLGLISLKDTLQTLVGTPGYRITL
# HIF activator: HIF pathway transcriptional activation | U2OS HRE-luciferase reporter, luminescence; normalized: DMSO 0%, desferrioxamine 100% | activation, % at 7.5 µM (by protocol) | 300,000 compounds, 0.32% hits | AID 1910;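 active = mean activation of at least 10% of the iron chelator positive control signal, with at least half of replicates also reaching 10%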
# AI-2 QS mod: modulators of Vibrio harveyi AI-2 quorum sensing system; Vibrio harveyi JMH597 AI-2 luminescence/OD600 ratio, 9 h; stronger effect = lower value; strain lacks LuxN and CqsS sensors; 0 = neutral-control median; activity change, % at 7.5 µM; 300,000 compounds, 0.4% hits; in the data active = activity change below about -75%, passing the limit was not always enough;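 note: luminescence divided by OD600 gain over 9 h not by final OD600 alone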
# * marks the source's active call; other numbers are inactive results; i = inactive; ? = inconclusive; · = no result given; + = active, no number. Rows were chosen to be rich in hits. Some 1.3% of all compounds tested hit in one or more screens of this group.
SMILES,PGC1a acetyl inh,C2C12 statin,Rce1 inhib,HIF activator,AI-2 QS mod
O=[N+]([O-])c1cc(NS(=O)(=O)c2ccc(Cl)nc2)ccc1Cl,4,-169,i,0,-1
Cc1c2c(nc3c(C(=O)NC4CCCC4)cnn13)CCCC2,2,-5,i,0,19
Cc1cc(N/N=C/c2ccc(O)cc2O)nc(-c2ccccc2O)n1,·,·,i,21*,?
CCCCNC(=S)N=Nc1c(O)n(Cc2ccccc2)c2ccccc12,·,·,+,0,3
CCN(CC)C(=O)c1[nH]cnc1C(=O)NCC(=O)OC(C)(C)C,4,93*,i,-1,16
Cc1ccc(C(=O)Nc2ccc(C(=O)/C=C/c3cccs3)cc2)cc1,-3,-3,i,3,16
O=C(/C=C/c1ccccc1)NC(=S)NNC(=O)c1cccnc1,-2,·,i,0,-111*
CC1CCN(S(=O)(=O)c2ccc(C(C)C)cc2)CC1,33,·,·,0,-88*
COCCCN1C(=O)[C@@]2(Cc3ccccc31)c1ccccc1C(=O)N(Cc1ccccc1)[C@H]2c1ccc(CO)cc1,-7,·,·,·,·
CCCCNc1c(-c2ccc(SC(C)CC)c(OC)c2)nc2ccc(C)cn12 (configuration not stated),-10,-29,+,-1,26
Cc1ccc(N(C(=O)c2csnn2)C(C(=O)NC2CCCCC2)c2ccccn2)cc1C (configuration not stated),2,81*,i,3,8
c1ccc(Nc2ccccc2Nc2ccccn2)nc1,16,14,i,0,-4
Cc1noc(C)c1S(=O)(=O)N(C)C[C@@H]1Oc2ccc(NC(=O)CCCCCC(=O)Nc3ccccc3N)cc2CC(=O)N([C@@H](C)CO)C[C@H]1C,4,·,·,·,·
Cc1ccc(Nc2c(-c3ccccn3)nc3cccc(C)n23)cc1,23,-30,i,56*,-80*
CCC(=O)N(C)C[C@H]1Oc2ncc(-c3ccccc3OC)cc2C(=O)N([C@@H](C)CO)C[C@@H]1C,5,1,·,·,·
Cc1ccc(SCCNC(=S)Nc2cc(C)cc(C)c2)cc1,-7,117*,i,0,6
Cc1cccc(N(C(=O)CS(=O)CC(=O)Nc2ccc3c(c2)OCO3)C(C)C(=O)NC2CCCC2)c1C (configuration not stated),3,·,i,0,24
CC1=C(C)C(C)=C(C#N)C(=C(C#N)C#N)N1,18,0,+,-1,-9
COc1cc2c(N3CCOCC3)cc(O)c(CC(=O)Nc3ccccc3)c2cc1OC,8,115*,i,1,22
CCCC(=O)Nc1ccc2c(c1)OC[C@H](C)N(C(=O)c1ccccc1F)C[C@@H](C)[C@@H](OC)CN(C)C2=O,24,7,·,·,·
CCc1ccc(OCCNC(=O)c2cccs2)cc1,25,6,i,-7,-79*
Cc1cc(NC(=O)COC(=O)c2c(C)noc2C)ccc1Br,·,-2,i,-1,-91*
CCOC(=O)C(=O)/C(=C\N(C)C)c1onc(-c2ccccc2Cl)c1C(=O)OC,-1,·,i,-1,11
CC1(C)CC(=O)C2=C(C1)N(c1cccnc1)C(N)=C(C#N)C2c1cccs1 (configuration not stated),·,·,i,0,16
O=C(Nc1ccccc1)N[C@@H]1CC[C@@H](CCNS(=O)(=O)c2ccccc2F)O[C@H]1CO,-3,-16,·,·,·
SMILES,PGC1a acetyl inh,C2C12 statin,Rce1 inhib,HIF activator,AI-2 QS mod
O=C(N/N=C/c1ccc([N+](=O)[O-])s1)c1ccncc1,-21,22,i,-1,-87*
CCN1CCCC1CNC(=O)c1ccc(N2CCCC2=O)cc1 (configuration not stated),·,-4,i,0,-6
CO[C@@H]1CN(C)C(=O)c2ccc(NC(=O)C3CC3)cc2OC[C@@H](C)N(Cc2cncnc2)C[C@@H]1C,13,-1,·,·,·
C[C@H](N)c1nnc(SCC(=O)c2ccc(Cl)cc2)o1,-1,119*,i,0,6
Cc1cccn2c(=O)c(C=O)c(N3CCCCCC3)nc12,6,101*,i,0,-1
CCc1nnc(NC(=O)C2CCN(C(=O)c3ccco3)CC2)s1,5,4,i,1,13
COc1ccc(NC(=O)Nc2ccc3c(c2)C(=O)N([C@H](C)CO)C[C@@H](C)[C@H](CN(C)Cc2ccccc2)OCCCC[C@@H](C)O3)cc1,-15,·,·,·,·
COC(=O)C1CCCCN1C(=O)c1cc(COc2cccc3cccnc23)on1 (configuration not stated),7,·,i,1,30
CC1CCCCC1NC(=O)CCNC(=O)N1CC(=O)Nc2ccccc21 (configuration not stated),-1,119*,i,2,11
CCc1ccc(/C=C\C(=O)N2CCCC2)cc1,·,10,i,2,-10
C[C@H]1CN([C@@H](C)CO)S(=O)(=O)c2ccc(-c3ccccc3F)cc2O[C@H]1CN(C)Cc1cccnc1,1,-20,·,·,·
COc1ccc(S(=O)(=O)N2CCN(c3ccc4nnc(-c5ccccc5)n4n3)CC2)cc1,-9,111*,i,0,4
Cc1cccc(OCC(=O)Nc2cc(C)c(C)cc2O)c1,2,11,i,1,-16
Cc1ccc(S(=O)(=O)Nc2ccc3c(c2)C(=O)N([C@@H](C)CO)C[C@@H](C)[C@H](CN(C)Cc2ccc(C(=O)O)cc2)OCCCC[C@H](C)O3)cc1,-5,·,·,·,·
Cc1cc(C)nc(Sc2ncnc(N)c2[N+](=O)[O-])n1,0,10,i,11*,-3
CC(=O)N1[C@H](C(=O)N2CCCCC2)[C@@H](CO)[C@@H]2Cn3c(ccc(C4=CCCCC4)c3=O)[C@@H]21,3,0,·,·,·
CC(C)[C@H](NS(=O)(=O)c1ccccc1)C(=O)OCC(=O)NC(=O)NC1CCCCC1,-2,114*,·,·,·
NC(=O)c1cc(-c2ccccc2)nc(N2CCOCC2)n1,10,86*,i,-1,20
CCCC[C@@]1(C2CCCC2)Cc2cc(OCC(=O)O)c(Cl)c(Cl)c2C1=O,95*,-2,·,·,·
CCOC(=O)C1CCN(Cc2ccccn2)CC1,·,·,i,1,3
O=C(CN1C(=O)CCC1=O)Nc1ccc2c3c(cccc13)CC2,9,92*,i,0,28
O=C(N[C@H]1CC[C@H](CCNS(=O)(=O)Cc2ccccc2)O[C@@H]1CO)c1ccccc1F,5,3,·,·,·
O=C(CS(=O)(=O)c1ccccc1)NC1CCCCC1,-3,12,i,0,-9
COc1cc(C(=O)NNc2nc3cc4c(cc3s2)OCO4)cc(OC)c1OC,-1,-1,i,0,25
Nc1nc(-c2cccnc2)nn1C(=O)CCc1ccccc1,6,-8,i,0,12
CC(C)CN(CCNC(=O)c1cn(C)c2ccc(S(=O)(=O)N3CCCC3)cc2c1=O)CC(C)C,4,7,i,184*,20
